According to the supplement of paper PMC4466140:

B1: unnamed (peptide)
chain: RKNRAPPQRPRFNRD

target: AgAbp1; test: SPOT peptide array binding signal intensity (averaged, normalized) (arbitrary units (background-subtracted, floor 0; scale differs between SH3 domains)); higher = stronger binding of the SH3 domain to the peptide
In short: (§1)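 E. coli BL21(DE3) was used to express GST-fused SH3 domains from four yeast species, which were then purified on glutathione Sepharose. These were incubated at 10 μg/ml in TBS-based blocking buffer overnight at 4°C on cellulose membranes carrying synthetic 15-mer peptides, in which cysteines were replaced by serines. Binding signal is the replicate average of normalized, background-subtracted spot intensity, in arbitrary units that differ between domains.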

Binder	SPOT peptide array binding signal intensity
B1	958

target: AgBbc1; test: as above
In short: as §1

Binder	SPOT peptide array binding signal intensity
B1	476

target: AgBem1-D1; test: as above
In short: as §1

Binder	SPOT peptide array binding signal intensity
B1	438

target: AgBzz1-D1; test: as above
In short: as §1

Binder	SPOT peptide array binding signal intensity
B1	256

target: AgBzz1-D2; test: as above
In short: as §1

Binder	SPOT peptide array binding signal intensity
B1	154

target: AgCyk3; test: as above
In short: as §1

Binder	SPOT peptide array binding signal intensity
B1	16

target: AgFus1; test: as above
In short: as §1

Binder	SPOT peptide array binding signal intensity
B1	501

target: AgHof1; test: as above
In short: as §1

Binder	SPOT peptide array binding signal intensity
B1	142

target: AgHse1; test: as above
In short: as §1

Binder	SPOT peptide array binding signal intensity
B1	631

target: AgLsb1; test: as above
In short: as §1

Binder	SPOT peptide array binding signal intensity
B1	230

target: AgLsb4; test: as above
In short: as §1

Binder	SPOT peptide array binding signal intensity
B1	131

target: AgMyo5; test: as above
In short: as §1

Binder	SPOT peptide array binding signal intensity
B1	6.5

target: AgNbp2; test: as above
In short: as §1

Binder	SPOT peptide array binding signal intensity
B1	3290

target: AgRvs167; test: as above
In short: as §1

Binder	SPOT peptide array binding signal intensity
B1	7

target: AgSho1; test: as above
In short: as §1

Binder	SPOT peptide array binding signal intensity
B1	37

target: AgSla1-D1-D2; test: as above
In short: as §1

Binder	SPOT peptide array binding signal intensity
B1	474

target: AgSla1-D3; test: as above
In short: as §1

Binder	SPOT peptide array binding signal intensity
B1	52

target: CaAbp1-D1; test: as above
In short: as §1

Binder	SPOT peptide array binding signal intensity
B1	924

target: CaAbp1-D2; test: as above
In short: as §1

Binder	SPOT peptide array binding signal intensity
B1	998

target: CaBbc1; test: as above
In short: as §1

Binder	SPOT peptide array binding signal intensity
B1	1240

target: CaBem1-D1; test: as above
In short: as §1

Binder	SPOT peptide array binding signal intensity
B1	65.5

target: CaBzz1-D1; test: as above
In short: as §1

Binder	SPOT peptide array binding signal intensity
B1	1760

target: CaBzz1-D2; test: as above
In short: as §1

Binder	SPOT peptide array binding signal intensity
B1	1020

target: CaCyk3; test: as above
In short: as §1

Binder	SPOT peptide array binding signal intensity
B1	342

target: CaFus1; test: as above
In short: as §1

Binder	SPOT peptide array binding signal intensity
B1	758

target: CaHof1; test: as above
In short: as §1

Binder	SPOT peptide array binding signal intensity
B1	0.75

target: CaHse1; test: as above
In short: as §1

Binder	SPOT peptide array binding signal intensity
B1	149

target: CaLsb1; test: as above
In short: as §1

Binder	SPOT peptide array binding signal intensity
B1	5.5

target: CaLsb4; test: as above
In short: as §1

Binder	SPOT peptide array binding signal intensity
B1	698

target: CaMyo5; test: as above
In short: as §1

Binder	SPOT peptide array binding signal intensity
B1	10.2

target: CaNbp2; test: as above
In short: as §1

Binder	SPOT peptide array binding signal intensity
B1	1750

target: CaRvs167; test: as above
In short: as §1

Binder	SPOT peptide array binding signal intensity
B1	31.5

target: CaRvs167-3; test: as above
In short: as §1

Binder	SPOT peptide array binding signal intensity
B1	53

target: CaSho1; test: as above
In short: as §1

Binder	SPOT peptide array binding signal intensity
B1	423

target: CaSla1-D1-D2; test: as above
In short: as §1

Binder	SPOT peptide array binding signal intensity
B1	1480

target: CaSla1-D3; test: as above
In short: as §1

Binder	SPOT peptide array binding signal intensity
B1	15

target: ScAbp1; test: as above
In short: as §1

Binder	SPOT peptide array binding signal intensity
B1	153

target: ScBbc1; test: as above
In short: as §1

Binder	SPOT peptide array binding signal intensity
B1	338

target: ScBem1-D1; test: as above
In short: as §1

Binder	SPOT peptide array binding signal intensity
B1	26

target: ScBzz1-D1; test: as above
In short: as §1

Binder	SPOT peptide array binding signal intensity
B1	162

target: ScBzz1-D2; test: as above
In short: as §1

Binder	SPOT peptide array binding signal intensity
B1	16.5

target: ScCyk3; test: as above
In short: as §1

Binder	SPOT peptide array binding signal intensity
B1	138

target: ScFus1; test: as above
In short: as §1

Binder	SPOT peptide array binding signal intensity
B1	293

target: ScHof1; test: as above
In short: as §1

Binder	SPOT peptide array binding signal intensity
B1	1.5

target: ScHse1; test: as above
In short: as §1

Binder	SPOT peptide array binding signal intensity
B1	1230

target: ScLsb1; test: as above
In short: as §1

Binder	SPOT peptide array binding signal intensity
B1	248

target: ScLsb2; test: as above
In short: as §1

Binder	SPOT peptide array binding signal intensity
B1	119

target: ScLsb3; test: as above
In short: as §1

Binder	SPOT peptide array binding signal intensity
B1	1430

target: ScLsb4; test: as above
In short: as §1

Binder	SPOT peptide array binding signal intensity
B1	53

target: ScMyo3; test: as above
In short: as §1

Binder	SPOT peptide array binding signal intensity
B1	22

target: ScMyo5; test: as above
In short: as §1

Binder	SPOT peptide array binding signal intensity
B1	14.5

target: ScNbp2; test: as above
In short: as §1

Binder	SPOT peptide array binding signal intensity
B1	4260

target: ScPex13; test: as above
In short: as §1

Binder	SPOT peptide array binding signal intensity
B1	88.8

target: ScRvs167; test: as above
In short: as §1

Binder	SPOT peptide array binding signal intensity
B1	238

target: ScSho1; test: as above
In short: as §1

Binder	SPOT peptide array binding signal intensity
B1	845

target: ScSla1-D1-D2; test: as above
In short: as §1

Binder	SPOT peptide array binding signal intensity
B1	1900

target: ScSla1-D3; test: as above
In short: as §1

Binder	SPOT peptide array binding signal intensity
B1	49

target: SpAbp1-D1; test: as above
In short: as §1

Binder	SPOT peptide array binding signal intensity
B1	917

target: SpBbc1; test: as above
In short: as §1

Binder	SPOT peptide array binding signal intensity
B1	54

target: SpBzz1-D1; test: as above
In short: as §1

Binder	SPOT peptide array binding signal intensity
B1	853

target: SpBzz1-D2; test: as above
In short: as §1

Binder	SPOT peptide array binding signal intensity
B1	9.75

target: SpCyk3; test: as above
In short: as §1

Binder	SPOT peptide array binding signal intensity
B1	10

target: SpHof1; test: as above
In short: as §1

Binder	SPOT peptide array binding signal intensity
B1	285

target: SpHof1-2; test: as above
In short: as §1

Binder	SPOT peptide array binding signal intensity
B1	16.2

target: SpHof1-3; test: as above
In short: as §1

Binder	SPOT peptide array binding signal intensity
B1	360

target: SpHse1; test: as above
In short: as §1

Binder	SPOT peptide array binding signal intensity
B1	367

target: SpLsb1; test: as above
In short: as §1

Binder	SPOT peptide array binding signal intensity
B1	154

target: SpLsb4; test: as above
In short: as §1

Binder	SPOT peptide array binding signal intensity
B1	793

target: SpMyo1; test: as above
In short: as §1

Binder	SPOT peptide array binding signal intensity
B1	15.5

target: SpNbp2; test: as above
In short: as §1

Binder	SPOT peptide array binding signal intensity
B1	726

target: SpPex13; test: as above
In short: as §1

Binder	SPOT peptide array binding signal intensity
B1	30

target: SpRvs167; test: as above
In short: as §1

Binder	SPOT peptide array binding signal intensity
B1	98.7

target: SpSla1-D1-D2; test: as above
In short: as §1

Binder	SPOT peptide array binding signal intensity
B1	61

target: SpSla1-D3; test: as above
In short: as §1

Binder	SPOT peptide array binding signal intensity
B1	7.5
